Shown are actives, neighbours in structure and some others; about 0.4% of the full set was active somewhere.
AID inh: inhibitors of human activation induced cytidine deaminase | Q9GZX7 | AID deamination FRET fluorescence, UDG-coupled, 4 h | Potency, µM (highest dose often 115 µM), actives largely listed as inhibitors | hit rate 0.32% among 91,000 | AID 1347428; also: nearly all actives have a fitted effect of over 25% in size
Target sequence (Q9GZX7 whole entry, looked up): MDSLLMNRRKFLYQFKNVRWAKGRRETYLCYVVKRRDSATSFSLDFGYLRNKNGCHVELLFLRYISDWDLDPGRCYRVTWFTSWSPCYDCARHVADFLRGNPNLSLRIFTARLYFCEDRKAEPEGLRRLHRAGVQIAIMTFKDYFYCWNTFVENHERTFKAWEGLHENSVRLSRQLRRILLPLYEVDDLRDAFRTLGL
UDG counter: counter-screen for AID inhibitors: uracil-DNA glycosylase inhibition; hit rate 0.14% among 91,000; FRET deamination/UDG coupled assay, UDG read, 4 h; AID 1347430; Potency, µM (highest dose often 115 µM), for the others: top-dose activity change, negative = inhibition, hits mostly inhibitors; also: nearly all actives have a fitted effect of over 65% in size
Numbers without * were called inactive; i = inactive; u = inconclusive; [ ] = dose if it differs, or a comment. Calls follow the shape of the dose curve; as a rule, active = well fitted curve in the direction sought with a large enough effect; inconclusive = small, poorly fitted or top-dose-only effect, or another doubt; inactive = no such curve, though single readings can be large; an effect the other way counts as inactive or inconclusive. % is scaled to controls: 0 for no effect and ±100 for the full control effect; potency is read from the fitted curve at half-maximal effect.

SMILES	AID inh	UDG counter
Cc1cc(-c2ccc(C)c(S(=O)(=O)N3CCCC(C)C3)c2)on1 (stereo unspecified)	25.1µM*	12.1%
Cc1cccc(C)c1OCC(=O)Nc1c(C(=O)c2ccc(Br)cc2)oc2ccccc12	u	-10.9%
O=C(Cn1ccc2cc(S(=O)(=O)N3CCCCCC3)ccc21)NCc1ccco1	i	0.0%
CCOc1ccc(NC(=O)CN(C)S(=O)(=O)c2ccc3c(c2)c(=O)n(C)c(=O)n3C)cc1	22.4µM*	-12.1%
CCN1c2ccccc2-n2cccc2C12CCN(C(=O)Nc1ccccc1Br)CC2	i	-7.2%
O=C(CSc1nc2c([nH]c3ccccc32)c(=O)n1-c1ccc(Cl)cc1)NCC1CCCO1 (stereo unspecified)	i	1.0%
COc1ccccc1C(=O)Nc1ccc(NC(=O)c2cccs2)cc1	u	-13.4%
Cc1cccc(CCn2c(=O)c3ccccc3n(Cc3ccccc3C)c2=O)c1	i	0.5%
CCOC(=O)c1cccc(NC(=O)c2cc3sccc3n2Cc2ccc(Cl)cc2)c1	u	-13.3%
CC(C)(C)c1ccc(C(=O)Nc2ccc(OCc3cc(=O)n4ccsc4n3)cc2)cc1	i	-1.2%
COc1cccc(/C=C/c2nc(C#N)c(NCc3ccco3)o2)c1	i	-8.1%
Cc1ccc(C)c(N2CCN(CCCNC(=O)c3cnn(-c4ccccc4)c3C3CCN(C(=O)OC(C)(C)C)CC3)CC2)c1	i	37.7%
O=C(O)CCC(=O)N1N=C(c2ccsc2)CC1c1ccc(F)cc1 (stereo unspecified)	i	3.4%
CCOc1cc(/C=C(\C#N)c2nc3ccccc3[nH]2)ccc1OC(C)C	i	0.6%
O=C(Nc1ccc(SC2CCCC2)cc1)c1cccs1	i	-17.0%
CC1(C)CC(=O)C/C(=N/NC(=O)C2CCCCC2)C1	i	1.6%
COc1ccc2oc(C(=O)NC3CCC(C)CC3)c(C)c2c1 (stereo unspecified)	i	-4.5%
COc1ccc(-c2noc(N3CCC(C(=O)N4CCN(c5ccccc5OC)CC4)CC3)n2)cc1	i	u
CCOc1ccccc1N1CC(c2nc3ccccc3n2CCCCOc2ccccc2)CC1=O (stereo unspecified)	i	-14.7%
Cc1ccc(C)c(N2CCN(CCCNC(=O)c3cnn(-c4cccc(Cl)c4)c3C3CCN(C(=O)OC(C)(C)C)CC3)CC2)c1	35.5µM*	-20.1%
Cc1c(C(=O)Nc2ccc(F)c(F)c2)oc2ccc(S(=O)(=O)N3CCC4(CC3)OCCO4)cc12	i	4.3%
N#C/C(=C\c1ccc(-c2ccc(C(=O)O)cc2)o1)c1nc2ccccc2[nH]1	i	-14.3%
COc1ccccc1NC(=O)Cn1nc(-c2ccc(C)cc2)c2c(c1=O)CCCC2	u	5.4%
CC(C)(C)OC(=O)N1CCC(c2c(C(=O)N3CCN(c4ccccc4F)CC3)cnn2-c2ccccc2Cl)CC1	50.1µM*	u
O=C(NCCCCCO)C1CCN(c2nc(Cl)nc3nc[nH]c23)CC1	i	89.1µM*
SMILES	AID inh	UDG counter
Cc1ccc(N2CC(c3nc4ccccc4n3CCC3CCCCC3)CC2=O)cc1 (stereo unspecified)	i	u
CCOC(=O)c1c(C)oc2nc(C)nc(N3CCN(c4cccc(C(F)(F)F)c4)CC3)c12	14.1µM*	-7.2%
CCCCc1nc(CN2CCN(c3cccc(F)c3C#N)CC2)no1	u	89.1µM*
Cc1ccc(N2CCN(C(=O)c3c4c(nc5ccccc35)C(=O)N(C3CCCCC3)C4)CC2)c(C)c1	u	2.2%
O=C(CCNc1nc(Cl)nc2nc[nH]c12)NC1CC1	i	-10.7%
O=C(CSc1nccn1-c1ccc(Cl)cc1)Nc1ccc(Cl)c(Cl)c1	i	-4.8%
CCCOc1ccc(C(=O)N(Cc2ccc(C(C)C)cc2)C2CCS(=O)(=O)C2)cc1 (stereo unspecified)	u	-17.8%
COc1ccc(CNC(=O)c2cnn3c(C)c(Cc4c(F)cccc4Cl)c(C)nc23)cc1	35.5µM*	-17.0%
COc1cccc(CNC(=O)Cc2c(C)c3c(cc(C)c4c(C)coc43)oc2=O)c1	i	2.1%
COc1ccc(C(=O)CCC(=O)Nc2cccc(C(C)=O)c2)cc1	i	-3.8%
COc1ccc(NC(=O)C2CCN(c3nc(-c4ccc(OC)c(OC)c4)no3)CC2)cc1Cl	i	-9.4%
Brc1c(Br)c(Br)c2[nH]cnc2c1Br	i	-4.6%
COc1ccc(-c2nc(C)c(CCNC(=O)c3cccs3)s2)cc1OC	i	-9.0%
NNc1nncc2ccccc12	44.7µM*	35.5µM*
COc1ccc(-c2nn(-c3ccccc3)cc2C2NC(=O)NC(C)=C2C(=O)OC(C)C)cc1OC (stereo unspecified)	u	-7.0%
C=Cc1ccc(CSc2nc(-c3ccccc3C)nc3c2Cc2c(CO)cnc(C)c2O3)cc1	44.7µM*	-7.7%
Cc1ccccc1-c1noc(C23CC4CC(CC(C4)C2)C3)n1	i	-4.9%
CCOc1ccc(-n2c(Cc3ccccc3)nnc2SCc2nc(-c3ccccc3OC)no2)cc1	u	-18.9%
Cc1ccc(-n2ncc(C(=O)NCCc3ccccc3)c2C2CCN(C(=O)OC(C)(C)C)CC2)c(C)c1	25.1µM*	-20.9%
Cc1ccccc1-c1noc(CSc2nnc(Cc3ccccc3)n2-c2ccc(F)cc2)n1	20µM*	u
Cc1cc(C)cc(NC(=O)CSc2ccc(-c3cccs3)nn2)c1	i	6.0%[57.5 µM]
COc1ccc(CNc2oc(/C=C/c3cccc(OC)c3)nc2C#N)cc1	i	89.1µM*
Cc1cc(C)c(C)c(OCC(=O)Nc2ccc(S(=O)(=O)Nc3nc(C)cc(C)n3)cc2)c1	i	-6.6%
CC(=O)c1cccc(NS(=O)(=O)c2ccc3c(c2)NC(=O)CC(=O)N3)c1	i	-3.5%
O=C(c1ccccc1)C1OC1c1ccc(F)cc1 (stereo unspecified)	i	-0.7%
SMILES	AID inh	UDG counter
COCCNC(=O)c1cc2c(Cl)nc3ccc(C)cc3c2s1	u	7.8%
Cn1c(SCc2ccc(F)cc2)nc2ccc(C(=O)NCc3ccc(F)cc3)cc21	28.2µM*	0.5%
COc1ccc(CCNC(=O)CSc2ccc(-c3cccs3)nn2)cc1	i	-6.5%
CCOc1ccc(NC(=O)CN(c2ccccc2OCC)S(=O)(=O)c2ccccc2)cc1	u	-9.2%[57.5 µM]
CCc1ccc(-n2c(Cc3ccccc3)nnc2SCc2nc(-c3cccs3)no2)cc1	39.8µM*	u
CCOc1ccc(-n2c(SCc3nc(-c4ccc(OC)cc4)no3)nnc2-c2ccncc2)cc1	u	79.4µM*
CCc1ccc(C(=O)c2cn(CC(=O)Nc3ccc(F)c(F)c3)c3cc(OC)c(OC)cc3c2=O)cc1	i	-16.8%
COc1ccc(CCN2CCC(CNC(=O)c3cnn(-c4cccc(Cl)c4)c3C3CCN(C(=O)OC(C)(C)C)CC3)CC2)cc1	35.5µM*	-17.1%
Cc1nc(-c2ccc(F)cc2)sc1CCNC(=O)c1ccc(C(C)(C)C)cc1	15.8µM*	-12.9%
CCC1CCCCN1S(=O)(=O)c1cc2c3c(c1)CC(=O)N3CCC2 (stereo unspecified)	i	89.1µM*
COc1ccc(CNC(=O)CN2CCSc3ccccc32)c(OC)c1	i	-8.2%
CCn1cc(C(=O)NCCc2ccccc2)c(=O)c2cc(S(=O)(=O)N3CCc4ccccc4C3)ccc21	u	-13.8%
Cn1cc(S(=O)(=O)c2cccc(Cl)c2)c(=O)c2cc(F)c(N3CCCCC3)cc21	i	-3.7%
CCCOC(=O)c1cccc(Nc2nc(C(=O)OCC)nc3ccccc23)c1	i	89.1µM*
Cc1cccc(NC(=O)c2nccnc2N)n1	i	7.7%

Screens as filed in PubChem.
